Unmarked numbers belong to inactive results. Records with an inconclusive call do not appear. Activity calls are given as the source filed them. Unless noted, calls come from the whole dose curve.

A short description of assay [1]: Nuclear factor erythroid 2-related factor 2/antioxidant responsive element (Nrf2/ARE) small molecule agonists: qHTS cell viability counter screen in human keratinocytes (AID 1919968; active = well fitted curve in the direction sought with a large enough effect in the repeat runs; an effect the other way counts as inactive or inconclusive; note: nearly all actives have a fitted effect of over 55% in size; note: potency is the fitted concentration of half-maximal effect). In short, it runs like this: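 KeratinoSens cells (HaCaT keratinocytes stably carrying an ARE-luciferase reporter) were seeded at 1,500 cells/well and rested 5 h at 37 C/5% CO2. They were then exposed to compounds in DMSO for 23 h. Viability was read by CellTiter-Fluor fluorescence after 1 h.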

Assay [2] can be described thus: Nuclear factor erythroid 2-related factor 2/antioxidant responsive element (Nrf2/ARE) small molecule agonists: luciferase reporter gene qHTS assay in human keratinocytes (AID 1919969). Note: nearly all actives have a fitted effect of over 35% in size. Note: potency is the fitted concentration of half-maximal effect.
The target of assay [3] is Gonadotropin-releasing hormone receptor (Homo sapiens) (UniProt P30968). Nature of the assay: Human gonadotropin-releasing hormone receptor (GnRHR) small molecule agonists, calcium flux assay in GnRHR-HEK293 cells (AID 1920063). Note: nearly all actives have a fitted effect of over 35% in size. In short, it runs like this:
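HEK293 cells stably expressing human GnRHR were plated 18 h at 37 °C, loaded with calcium dye 1 h at 37 °C, then given compound in agonist mode; fluorescence (Ex/Em 480/540) read kinetically for 3 min at 1 s intervals.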

For assay [4], the target named is KiSS-1 receptor (Homo sapiens) (UniProt Q969F8). Nature of the assay: Human kisspeptin (KISS1R) small molecule agonists, calcium flux assay in KISS1R-HEK293 cells (AID 1920064; active = well fitted curve in the direction sought with a large enough effect in the repeat runs; an effect the other way counts as inactive or inconclusive). Summed up:
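HEK293 cells stably expressing human KISS1R were plated 18 h at 37 °C, loaded with calcium dye for 1 h at 37 °C, then given compound by pin tool. Fluorescence (Ex/Em 480/540) was read kinetically for 3 min.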

Assay [5] in a line: G protein-coupled receptor (GPCR) small molecule agonists, calcium flux assay: HEK293 wild type cell line counter screen (AID 1920065). In short, it runs like this:
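Cells were plated and cultured 18 h at 37 C/5% CO2, then loaded with calcium dye for 1 h at 37 C. Compounds in DMSO were pin-transferred in agonist mode, and fluorescence (Ex/Em 480/540) was read kinetically for 3 min at 1 s intervals.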

Assay [6] is described as follows: p53 small molecule agonists, cell-based qHTS assay with rat liver microsomes (AID 1963578). In short, it runs like this:
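Agonist mode in p53RE-bla reporter cells, with compounds co-incubated 16 h at 37 C alongside 0.5 mg/mL rat liver microsomes and 0.5 mg/mL NADPH (final), followed by a 2 h LiveBLAzer detection step.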

A short description of assay [7]: p53 small molecule agonists, cell-based qHTS assay with human liver microsomes: qHTS cell viability counter screen (AID 1963579). Note: nearly all actives have a fitted effect of over 45% in size. In short, it runs like this:
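Metabolically activated exposure: compounds, human liver microsomes and NADPH (0.5 mg/mL final apiece) were added to p53RE-bla cells seeded 5 h earlier, left 16 h at 37 C, and then assessed for viability by CellTiter-Glo luminescence.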

The nature of assay [8]: p53 small molecule agonists, cell-based qHTS assay with rat liver microsomes: qHTS cell viability counter screen (AID 1963580). Note: nearly all actives have a fitted effect of over 45% in size. Summed up:
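HCT-116 p53RE-bla, 4,000 cells/well, 5 h pre-incubation; cpd + rat liver microsomes 0.5 mg/mL + NADPH 0.5 mg/mL (final); 16 h, 37 C; CellTiter-Glo, 30 min RT; luminescence.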

A short description of assay [9]: p53 small molecule agonists, cell-based qHTS assay: qHTS cell viability counter screen (AID 1963581). Note: nearly all actives have a fitted effect of over 45% in size. Summed up: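 p53RE-bla HCT-116 cells were exposed to compounds for 16 h at 37 C; after the beta-lactamase FRET read in the same wells, CellTiter-Glo was added and luminescence (intracellular ATP) read after 30 min at room temperature.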
A short description of assay [10]: p53 small molecule agonists, cell-based qHTS assay (AID 1963582; active = well fitted activation curve with a large enough effect in the signal ratio in the repeat runs, not every such curve was filed as active; the % refers to the signal ratio). Summed up: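 p53RE-bla beta-lactamase reporter cells rested 5 h at 37 C/5% CO2, then received compounds in DMSO by pin transfer and were incubated 16 h at 37 C. LiveBLAzer B/G FRET substrate was loaded for 2 h at room temperature before fluorescence reading.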
Assay [11] in a line: cAMP Responsive Elements (CRE) small molecule agonists, cell-based qHTS assay (AID 1963590). Summed up:
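CRE-bla HEK 293T cells in DMEM with 10% dialyzed FBS, NEAA, pyruvate and 25 mM HEPES were plated 18 h at 37 C/5% CO2, then exposed to compounds in DMSO for 3 h before LiveBLAzer B/G FRET substrate addition.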

Assay [12] has as its target Beta-2 adrenergic receptor (Homo sapiens) (UniProt P07550). In words: Adrenergic beta2 receptor (ADRB2) small molecule antagonists, cell-based qHTS assay (AID 1963592). Note: series mostly up to about 92 µM; nearly all actives have a fitted effect of over 50% in size. In short, it runs like this: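 Cells (CHO, stable ADRB2 overexpression) incubated 18-20hr at 37C; compounds added from DMSO; agonist mix (1nM isoproterenol, 100uM IBMX, 25uM Ro-20-1724) added; 0.5hr RT; d2-cAMP and anti-cAMP-cryptate added; 1hr RT; 665/615 nm read.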

Assay [13] has the same target. Nature of the assay: Adrenergic beta2 receptor (ADRB2) small molecule agonists, cell-based qHTS assay (AID 1963593).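 Note: CHO cells stably overexpressing human ADRB2.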 Summed up:
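CHO cells stably over-expressing ADRB2 were plated overnight at 37C, then dosed with compounds plus a stimulation mix containing 100uM IBMX and 25uM Ro-20-1724 for 0.5hr at room temperature. cAMP was measured by HTRF competition, 1hr.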

The target in assay [14] is D(2) dopamine receptor (Homo sapiens) (UniProt P14416). In words: Dopamine D2 receptor (DRD2) small molecule agonists, cell-based qHTS assay (AID 1963594). Note: nearly all actives have a fitted effect of over 35% in size. Summed up:
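cAMP accumulation in DRD2-HEK293 cells measured by HTRF after 1 h detection; compounds added 10 min before NKH477 (200nM […]) forskolin-analogue stimulation, 30 min at room temperature, with Ro20-1724 present at 0.1 mM final.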

Assay [15] shares this target. Nature of the assay: Dopamine D2 receptor (DRD2) small molecule antagonists, cell-based qHTS assay (AID 1963595; active = well fitted inhibition curve with a large enough effect in the signal ratio in the repeat runs, with a control signal flat; the % refers to the signal ratio). Summed up:
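Antagonism was scored as restored cAMP in HEK293-DRD2 cells. These cells were stimulated with 200 nM NKH477 and 12 nM quinpirole for 30 min at room temperature, in the presence of 0.1 mM Ro20-1724.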

For assay [16], the target named is 5-hydroxytryptamine receptor 2A (Homo sapiens) (UniProt P28223). In words: 5-hydroxytryptamine receptor 2A (HTR2A) small molecule antagonists, cell-based qHTS assay (AID 1963586). Note: nearly all actives have a fitted effect of over 45% in size. In short, it runs like this: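 Antagonist-mode intracellular calcium assay: DOI (4 nM) added after 5 min compound pre-incubation at room temperature to dye-loaded HTR2A-CHO cells. Fluorescence followed for 3 min, sampled every second.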

The target of assay [17] is Muscarinic acetylcholine receptor M1 (Homo sapiens) (UniProt P11229). Nature of the assay: Cholinergic receptor muscarinic 1 (CHRM1) small molecule antagonists, cell-based qHTS assay (AID 1963588). Note: nearly all actives have a fitted effect of over 40% in size. Summed up:
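CHRM1-CHO calcium-flux assay, antagonist mode. Cells were seeded 18 h, dye-loaded 1 h at 37 C and given compound for 5 min at RT, then acetylcholine was added at 50nM. FDSS fluorescence was read 3 min; 15 concentrations, three runs.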

Assay [18] shares this target. In words: Cholinergic receptor muscarinic 1 (CHRM1) small molecule agonists, cell-based qHTS assay (AID 1963589). Note: nearly all actives have a fitted effect of over 35% in size. Summed up: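 CHO cells stably expressing human CHRM1, seeded 18 h at 37 C/5% CO2, dye-loaded 1 h at 37 C, then given compound in agonist mode; intracellular calcium fluorescence read kinetically at 1 s intervals. Fifteen concentrations, three independent runs.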

The nature of assay [19]: cAMP Responsive Elements (CRE) small molecule antagonists, cell-based qHTS assay (AID 1963591; active = well fitted inhibition curve with a large enough effect in the signal ratio in the repeat runs, not every such curve was filed as active; the % refers to the signal ratio). In short, it runs like this: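 CRE-bla HEK293T cells were plated 18 h at 37 °C/5% CO2, pinned with compound in DMSO, then stimulated with NKH477 at 0.25 uM final for 3 h. LiveBLAzer B/G FRET substrate was added and plates incubated 2 h at room temperature.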
Assay [20] deals with 5-hydroxytryptamine receptor 2A (Homo sapiens) (UniProt P28223). In words: 5-hydroxytryptamine receptor 2A (HTR2A) small molecule agonists, cell-based qHTS assay (AID 1963587). Note: nearly all actives have a fitted effect of over 30% in size. In short, it runs like this:
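Kinetic calcium-flux fluorescence (2 min, 1 sec intervals) after compound addition in agonist mode. HTR2A-CHO cells were cultured 18 h, then dye-loaded 1 h at 37 C.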

Chain of 5-hydroxytryptamine receptor 2A (Homo sapiens) (P28223 whole entry, looked up): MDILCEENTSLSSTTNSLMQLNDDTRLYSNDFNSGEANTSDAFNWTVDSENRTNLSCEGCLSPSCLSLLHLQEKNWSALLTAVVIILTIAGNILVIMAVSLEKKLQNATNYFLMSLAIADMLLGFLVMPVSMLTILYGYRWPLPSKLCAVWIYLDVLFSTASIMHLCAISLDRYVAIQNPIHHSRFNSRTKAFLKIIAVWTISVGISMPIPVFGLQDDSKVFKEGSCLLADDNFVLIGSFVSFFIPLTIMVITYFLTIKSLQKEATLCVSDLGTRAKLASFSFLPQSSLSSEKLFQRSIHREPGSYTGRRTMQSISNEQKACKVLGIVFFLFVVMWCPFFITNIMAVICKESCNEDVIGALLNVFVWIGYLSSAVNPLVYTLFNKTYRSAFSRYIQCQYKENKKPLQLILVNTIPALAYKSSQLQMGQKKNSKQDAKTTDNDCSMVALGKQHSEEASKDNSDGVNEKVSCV
Chain of Gonadotropin-releasing hormone receptor (Homo sapiens) (P30968 whole entry, looked up): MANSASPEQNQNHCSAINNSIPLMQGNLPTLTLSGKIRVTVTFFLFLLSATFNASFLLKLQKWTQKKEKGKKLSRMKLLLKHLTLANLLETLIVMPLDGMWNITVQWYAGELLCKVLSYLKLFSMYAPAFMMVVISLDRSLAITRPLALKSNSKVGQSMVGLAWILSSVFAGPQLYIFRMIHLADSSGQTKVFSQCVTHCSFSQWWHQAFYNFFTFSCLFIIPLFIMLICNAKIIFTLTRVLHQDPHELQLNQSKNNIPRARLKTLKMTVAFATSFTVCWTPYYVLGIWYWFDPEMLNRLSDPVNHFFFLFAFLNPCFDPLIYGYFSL
Chain of D(2) dopamine receptor (Homo sapiens) (P14416 whole entry, looked up): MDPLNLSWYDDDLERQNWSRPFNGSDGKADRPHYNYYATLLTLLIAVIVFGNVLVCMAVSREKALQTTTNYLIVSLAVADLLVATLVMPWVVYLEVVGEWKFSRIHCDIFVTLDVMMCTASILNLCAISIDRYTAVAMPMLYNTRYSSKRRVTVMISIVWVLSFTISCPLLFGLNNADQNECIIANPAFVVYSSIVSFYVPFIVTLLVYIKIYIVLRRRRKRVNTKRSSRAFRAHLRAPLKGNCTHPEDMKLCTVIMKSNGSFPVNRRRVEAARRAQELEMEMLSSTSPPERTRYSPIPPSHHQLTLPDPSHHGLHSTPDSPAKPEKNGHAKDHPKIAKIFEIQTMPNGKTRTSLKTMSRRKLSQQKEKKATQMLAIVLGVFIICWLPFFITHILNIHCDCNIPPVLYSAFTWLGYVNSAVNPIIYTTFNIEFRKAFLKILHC
Chain of KiSS-1 receptor (Homo sapiens) (Q969F8 whole entry, looked up): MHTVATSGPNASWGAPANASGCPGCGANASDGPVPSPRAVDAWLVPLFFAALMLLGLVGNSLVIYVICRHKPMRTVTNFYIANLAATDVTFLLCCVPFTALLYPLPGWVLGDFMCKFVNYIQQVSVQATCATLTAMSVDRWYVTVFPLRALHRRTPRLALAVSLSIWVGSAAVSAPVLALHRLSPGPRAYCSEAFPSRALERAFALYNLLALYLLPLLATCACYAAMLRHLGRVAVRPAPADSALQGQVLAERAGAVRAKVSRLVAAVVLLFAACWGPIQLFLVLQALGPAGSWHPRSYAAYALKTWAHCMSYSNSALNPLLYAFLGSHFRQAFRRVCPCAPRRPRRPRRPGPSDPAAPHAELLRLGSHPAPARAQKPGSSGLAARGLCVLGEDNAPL
Chain of Beta-2 adrenergic receptor (Homo sapiens) (P07550 whole entry, looked up): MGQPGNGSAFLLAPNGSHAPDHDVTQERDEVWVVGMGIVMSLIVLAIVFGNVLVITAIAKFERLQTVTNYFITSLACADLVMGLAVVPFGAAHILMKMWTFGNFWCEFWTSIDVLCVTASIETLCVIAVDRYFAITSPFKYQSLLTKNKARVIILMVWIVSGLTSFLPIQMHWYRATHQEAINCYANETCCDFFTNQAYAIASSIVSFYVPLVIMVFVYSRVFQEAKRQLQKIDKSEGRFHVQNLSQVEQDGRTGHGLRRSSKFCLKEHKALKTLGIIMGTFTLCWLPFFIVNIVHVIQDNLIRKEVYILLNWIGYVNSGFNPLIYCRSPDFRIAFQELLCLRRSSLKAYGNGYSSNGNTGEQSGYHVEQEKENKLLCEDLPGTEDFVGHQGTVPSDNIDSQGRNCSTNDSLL
Chain of Muscarinic acetylcholine receptor M1 (Homo sapiens) (P11229 whole entry, looked up): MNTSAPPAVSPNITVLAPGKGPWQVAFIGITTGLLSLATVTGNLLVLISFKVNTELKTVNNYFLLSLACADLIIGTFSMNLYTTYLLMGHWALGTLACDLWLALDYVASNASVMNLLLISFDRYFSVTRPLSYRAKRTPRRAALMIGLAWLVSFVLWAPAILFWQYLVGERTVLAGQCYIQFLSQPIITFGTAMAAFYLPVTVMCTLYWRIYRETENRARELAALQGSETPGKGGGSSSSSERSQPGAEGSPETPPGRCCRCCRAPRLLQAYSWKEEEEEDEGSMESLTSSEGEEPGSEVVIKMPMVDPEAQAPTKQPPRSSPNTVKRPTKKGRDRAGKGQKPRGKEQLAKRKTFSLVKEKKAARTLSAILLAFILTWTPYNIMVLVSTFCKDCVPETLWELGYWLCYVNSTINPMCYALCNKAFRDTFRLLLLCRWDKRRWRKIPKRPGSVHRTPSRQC

Regarding `CC1(C)O[C@@H]2C[C@H]3[C@@H]4CCC5=CC(=O)CC[C@]5(C)[C@@]4(F)[C@@H](O)C[C@]3(C)[C@]2(C(=O)CCl)O1`, the Potency result in [1], in assay [2], in assay [3], in [4], in assay [5] and in assay [6] was “inactive” throughout. Further, the Potency result in [7], in assay [8], in assay [9], in [10], in assay [11] and in [12] was “inactive” each time. Moreover, the Potency entry in assay [13], in [14] and in assay [15] was “inactive” each time.

Turning to `CCC(=O)OCCC(C)CCC=C(C)C` (stereo not given), the Potency entry in assay [1], in assay [2], in assay [3], in assay [4], in assay [5] and in [6] was “inactive” each time. In addition, the Potency entry in assay [7], in [8], in assay [9], in assay [10], in assay [16] and in assay [17] was “inactive” throughout. Further, the Potency entry in [18], in [11], in [19], in [12], in assay [14] and in assay [15] was “inactive” each time.

Consider `CC1(C)[C@@H](OC(=O)CCC(=O)O)CC[C@]2(C)[C@H]3C(=O)C=C4[C@@H]5C[C@@](C)(C(=O)O)CC[C@]5(C)CC[C@@]4(C)[C@]3(C)CC[C@@H]12`, for which the Potency entry in [1], in assay [2], in [3], in [4], in assay [5] and in [6] was “inactive” each time. In addition, the Potency result in [7], in [8], in [9], in assay [16], in assay [20] and in assay [17] was “inactive” in each case. Also, the Potency result in assay [18], in assay [11], in assay [19], in [12], in [14] and in assay [15] was “inactive” throughout.

In the case of `CCCCC1C(=O)N(c2ccccc2)N(c2ccc(O)cc2)C1=O` (stereo not given), the Potency was 21.1 µM (active) in [1] and 10.6 µM (active) in assay [2]. Moreover, the Potency entry in assay [3], in assay [4], in assay [5], in [6], in assay [7] and in [8] was “inactive” throughout. For the same molecule, the Potency entry in [9], in assay [16], in assay [20], in assay [17], in [18] and in assay [12] was “inactive” throughout. Also, in [14], the Potency entry was “inactive”.

For the molecule `O=C(O)Cn1cnnn1`, the Potency result in assay [1], in assay [2], in assay [3], in [4], in assay [5] and in [6] was “inactive” in each case. In addition, the Potency entry in [7], in assay [8], in [9], in assay [16], in [20] and in [17] was “inactive” each time. Also, the Potency entry in assay [18], in [11], in assay [19], in assay [12], in assay [13] and in [14] was “inactive” throughout. The Potency result in [15] was “inactive”.

Consider `COc1ccc(S(=O)(=O)Nc2nnc(CC(C)C)s2)cc1`, for which the Potency entry in [1], in assay [2], in assay [3], in assay [4], in [5] and in assay [6] was “inactive” in each case. For the same molecule, the Potency result in assay [7], in assay [8], in assay [9], in [10], in assay [20] and in assay [17] was “inactive” each time. The Potency entry in assay [18], in assay [19], in [12], in [13], in assay [14] and in assay [15] was “inactive” in each case.

On to `Cc1onc(-c2c(Cl)cccc2Cl)c1C(=O)Cl`, for which the Potency result in assay [1], in assay [2], in [3], in assay [4], in [5] and in assay [6] was “inactive” in each case. The Potency entry in assay [7], in assay [8], in assay [9], in [10], in assay [20] and in assay [17] was “inactive” in each case. Moreover, the Potency entry in assay [18], in assay [19], in [13], in [14] and in assay [15] was “inactive” in each case.

On to `C=C(C)C(=O)OCCOC(=O)CC(C)=O`, for which the Potency result in [1], in assay [2], in assay [3], in [4], in [5] and in assay [6] was “inactive” each time. Further, the Potency result in assay [7], in [8], in [9], in assay [10], in assay [20] and in [17] was “inactive” in each case. In addition, the Potency entry in assay [18], in [14] and in [15] was “inactive” throughout.

The record behind these values is PubChem BioAssay (Tox21).
